Compound activity (PubChem BioAssay)
A selection: hits, their analogues and other compounds. The true share with any hit is near 2.5%.
PKA-R1A activ: PKA-R1A complex activation. P00514+P68181. PKA-R1A dissociation, Cy5-IP20 fluorescence polarization; scaled: DMSO 0%, 113 µM cGMP 100%. activation, % at 11.4 µM. 0.083% of 340,000 active;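 active = percent activation above the mean of all tested compounds plus 3 SD, cut at about 19% in these data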;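 also: higher means more PKAc released from R1A so a rise in polarization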
CHT PAM: allosterically activates the human high affinity choline transporter. AID 488977. CHT-expressing cells, membrane potential dye, choline EC20; stronger effect = higher value; LV-AA mutant CHT in HEK293 cells. B-score at 10 µM. 0.49% of 310,000 active;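 active = initial fluorescence not abnormally high and integrated response B-score, plate-corrected, over 3 SD above library mean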
TMEM16A inh: blocks the mouse calcium-activated chloride channel TMEM16A; normalized B-score (activity score, 25-100; higher = stronger inhibition) at 10 µM; 1.2% of 310,000 active; HEK293 TMEM16A/YFP iodide influx fluorescence, ionomycin;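 active = ratio plate-corrected score three or more library SD toward inhibition, starting fluorescence score within five deviations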;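 also: score derived from kinetic fluorescence span divided by baseline fluorescence per well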
CHT inh: inhibits the human high affinity choline transporter | Q9GZV3 | CHT-expressing cells, membrane potential dye, choline response; stronger effect = lower value | B-score at 10 µM | 0.86% of 310,000 active | AID 488975;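 active = B-score over 3 SD under the library average, and starting fluorescence ratio not unusually high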;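 also: choline stimulus applied at its EC90 after an EC20 pre-addition; B-score computed on integrated fluorescence ratio after choline addition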
PKA-R2B act: activators of human PKA-R2B complex | PKA-R2B holoenzyme dissociation, Cy5-IP20 fluorescence polarization; R2B truncated from residue 108, S112A mutant; 0% DMSO only, 100% 113 µM cGMP | activation, % at 11.4 µM | 0.079% of 340,000 active | AID 504700 | P22694+P31323;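 active = activation above a cutoff set at the mean over all compounds plus 3 SD, cut at about 18% in these data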;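 also: higher means more holoenzyme dissociation and a rise in polarization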
ANO1 activ: activators or potentiators of mouse TMEM16A chloride channel | HEK293 TMEM16A/YFP-H148Q/I152L, iodide quench fluorescence; stronger effect = lower value | B-score at 10 µM | 0.3% of 340,000 active | AID 623877;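 active = fluorescence-ratio B-score plate-corrected deviation score at least 3 library SD below zero, with starting fluorescence score within 5 deviations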;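 also: channel opened by trigger with iodide after compound preincubation; score built on the fluorescence ratio of max minus min over baseline; more negative score means more quench and so TMEM16A activation or potentiation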
CHT inh conf: confirmation of human choline transporter CHT inhibitors; shares compounds with CHT inh; CHT-expressing cells, choline membrane potential dye; LV-to-AA substituted CHT, HEK293 cells; 70% of 2,400 active; CHT activity remaining % of control (stronger effect = lower value), % at 10 µM;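 active = choline transporter activity left, mean of duplicates at 10 µM, below buffer-only control mean minus 3 SD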;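 also: depolarization triggered by choline at its EC90 following an EC20 pre-addition; 0% = hemicholinium-3 full block and 100% = buffer-only control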
HEK293 MPD ctr: activity in parental HEK293 cells lacking CHT | shares compounds with CHT inh | membrane potential dye, choline response; active = decrease or increase beyond buffer ±3SD | membrane potential ratio readout (active if shifted either direction beyond buffer ±3SD; no single direction) at 10 µM | 4% of 2,400 active;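 also: parental cells lack the transporter so any hit is non-specific; ratio is peak minus trough fluorescence over baseline after EC90 choline challenge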
An asterisk follows results filed as active; i = inactive; · = not tested or not shown.

SMILES | PKA-R1A activ | CHT PAM | TMEM16A inh | CHT inh | PKA-R2B act | ANO1 activ | CHT inh conf | HEK293 MPD ctr
CCOC(=O)/C=C/C(=O)OCC(=O)N1CCN(C(=O)c2ccco2)CC1 | -2 | i | i | i | -6 | i | · | ·
O=C(Nc1ccc(Br)cc1Cl)Nn1cnnc1 | -12 | i | i | -5* | 1 | i | 65%* | i
CCOC(=O)c1cnc2c(C#N)c(C)nn2c1-c1ccccc1 | -7 | i | i | i | 8 | i | · | ·
COc1cc(C(=O)N2CCCN(c3nc4cc(C)ccc4cc3C#N)CC2)cc(OC)c1OC | · | i | i | i | · | · | · | ·
CCn1c(SCC(=O)Nc2ccccc2C(=O)OC)nnc1-c1ccoc1C | 1 | i | i | -5.6* | 3 | i | i | i
Cc1ccc(O)c(NC(=O)C2CC(c3cccc(Br)c3)=NO2)c1 (centres undefined) | -5 | i | i | i | -2 | i | · | ·
CN1CCCN(c2ncnc3scc(-c4ccc(F)cc4)c23)CC1 | -7 | i | i | -10* | 11 | i | 24%* | i
CCc1nc(NCc2ccccn2)c2oc3ccccc3c2n1 | -2 | i | i | i | 0 | i | 56%* | i
CCOc1cc(N2CCOCC2)c(OCC)cc1NC(=O)Cc1ccccc1 | 3 | i | i | -8.6* | -1 | i | 57%* | i
CC(C)c1nc(CNC(=O)c2ccc(OC3CCN(Cc4ccccn4)CC3)cc2)cs1 | -15 | i | i | i | -12 | i | · | ·
O=C(N/C(=C\c1ccc(Br)cc1)C(=O)N1CCOCC1)c1ccccc1Cl | 6 | i | i | -5.6* | 0 | i | i | i
COc1ccc(N=Cc2cc(Cc3ccccc3Cl)cc([N+](=O)[O-])c2O)cc1OC | 9 | i | i | -6* | -3 | i | i | i
CCCCCn1c(CN2CCCCC2C)nc2c1c(=O)n(C)c(=O)n2C (centres undefined) | -11 | i | i | -5* | 5 | i | 45%* | i
CCc1ccc(OC(C)C(=O)Nc2ccc(S(=O)(=O)Nc3nccs3)cc2)cc1 (centres undefined) | 13 | i | i | -5* | 5 | i | 59%* | i
COc1ccc(S(=O)(=O)Nc2cc3c4c(c2)C(C)C(=O)N4CCC3)cc1OC (centres undefined) | -3 | i | i | i | -6 | i | · | ·
CC(NC(=O)c1ccc(OC2CCN(Cc3ccccn3)CC2)cc1)c1ccccc1 (centres undefined) | -11 | i | i | -10* | 8 | i | -1.0%* | i
Cc1nnc(SCC(=O)c2ccccc2)n1Cc1ccccc1 | 7 | i | i | -5.3* | 1 | i | 47%* | -8.6*
CCn1cc(CN(C)C(=O)CSc2nc(-c3ccco3)cc(C(F)(F)F)n2)c(C)n1 | -14 | i | i | i | -7 | i | · | ·
CC(C)(C)c1ccc(C(=O)CC(Sc2ccc(Cl)cc2)C(=O)O)cc1 (centres undefined) | -9 | i | i | -8.4* | -8 | i | 6.4%* | i
Cc1ccc(C(=O)OCC(=O)NC(C)c2ccccc2)cc1C (centres undefined) | -6 | · | · | · | -7 | i | · | ·
O=C(C[n+]1ccccc1)Nc1ccc(Oc2ccccc2)cc1 | -10 | i | i | i | -10 | i | · | ·
Cn1c(SCC(=O)O)nnc1-c1ccc2ncccc2c1 | · | i | i | i | · | · | · | ·
Cc1cccc(C(=O)NNC(=S)NC(=O)c2ccccc2)c1 | 8 | i | 100* | -7.4* | -5 | i | 41%* | i
Cc1ccc(CS(=O)Cc2ccc(C(=O)NC3CCC(C)CC3)o2)cc1 (centres undefined) | 3 | i | i | -9.8* | 5 | i | 3.4%* | i
Cc1cc(C(=O)N/N=C\c2cc(C(C)(C)C)ccc2O)n[nH]1 | -3 | i | i | i | -13 | i | · | ·
